Hit rate of the full screen: of about 360,000 compounds, about 11,000 (3.1%) were called active. Inconclusive results (about 2%) are left out. This is one part of a sample in which actives are shown more often than they occur. Values without a mark were called inactive. No stated cut-off is given here; in the data, active means fluorescence intensity above about 16000; inconclusive means no clear call, values can overlap the other calls; inactive means below that.

The assay in a line: compound fluorescence in toxin protease inhibitor counterscreen, primary screen, artefact control for toxin protease inhibitor project, biochemical, multiplex microsphere, HTS (AID 624483). The note with it: compound autofluorescence counterscreen, microsphere flow cytometry; hits give high values. In general terms: Counterscreens check selectivity or assay interference.
Turning to `CCOc1ccc(NC(=O)Nc2ccc(N(C)C(C)=O)cc2)cc1`, the fluorescence intensity was 4350.

On to `CCC(=O)N(CCc1ccccc1)Cc1cc2cc(C)ccc2[nH]c1=O`, for which the fluorescence intensity is 3090.

For the molecule `CCOc1ccc(NC(=O)CSc2nncn2C)cc1`, the fluorescence intensity was 3760.

With `COCCNCCOCCOc1cccc(OC)c1`, the fluorescence intensity was 2470.

For the molecule `Cc1c(C(=O)NCC2CC2)sc(=O)n1Cc1cccc(F)c1`, the fluorescence intensity was 5240.

As to `Cc1c(C(=O)Nc2cccc(S(=O)(=O)N3CCOCC3)c2)oc2ccccc12`, the fluorescence intensity was 2760.

Take `CCOc1cc2[nH]c(=S)n(Cc3ccc(C(=O)NCCOC)cc3)c(=O)c2cc1OCC`: the fluorescence intensity was 20100 (active).

For `COc1ccc(-c2cc3nc(C)c(CCC(=O)NC(C)CCc4ccco4)c(C)n3n2)c(OC)c1` (stereo not drawn), the fluorescence intensity was 3850.

With `CC(C)(C)C1C/C(=C/c2ccco2)C(=O)/C(=C/c2ccco2)C1` (stereo not drawn), the fluorescence intensity was 3920.

Regarding `CNC(=S)N1N=C(c2ccccc2)CC1c1ccc(Br)cc1` (stereo not drawn), the fluorescence intensity was 23900 (active).

Turning to `Cc1cccc(NC(=O)CSc2nnc(CCNC(=O)OC(C)(C)C)o2)c1C`, the fluorescence intensity was 3990.

On to `O=C(c1ccc(CN2CCOCC2)cc1)N1CCN(c2ccccc2F)CC1`, for which the fluorescence intensity is 3620.

Turning to `CCOc1ccc(S(=O)(=O)Nc2nccs2)cc1`, the fluorescence intensity was 4450.

For `CN1OC[C@@H]2CN(S(=O)(=O)c3cccc4ccccc34)[C@H](c3ccc(N4CCCCC4)cc3)C[C@@H]21`, the fluorescence intensity is 25600 (active).

For `NS(=O)(=O)c1ccc(CCNC(=O)c2ccc(Cl)c(S(=O)(=O)N3CCCCCC3)c2)cc1`, the fluorescence intensity is 4250.

With `CCOc1cc(-c2cc(-c3ccc(OC)cc3)nc(N)c2C#N)ccc1O`, the fluorescence intensity was 24300 (active).

With `CCOc1ccc(-c2nnn(CC(=O)N3CCN(c4ccc(F)cc4)CC3)n2)cc1OCC`, the fluorescence intensity is 6120.

On to `Cc1ccccc1NC(=O)CSc1ccc2nnc(-c3ccccn3)n2n1`, for which the fluorescence intensity is 6840.

Regarding `COC(=O)[C@]12CCCCC=C1N(Cc1ccco1)C(=O)[C@H](CC(=O)NCCCCc1ccccc1)C2`, the fluorescence intensity is 5100.

With `NCCCCC(C(=O)O)N(C(=O)OCc1ccccc1)C(=O)OCc1ccccc1` (stereo not drawn), the fluorescence intensity is 4320.

Turning to `O=C(O)CCSc1nnc(-c2ccccc2)n1-c1ccccc1`, the fluorescence intensity was 22100 (active).

On to `CC(=O)C1=C(C)NC(=O)NC1c1ccc2c(c1)OCO2` (stereo not drawn), for which the fluorescence intensity is 4750.

In the case of `CCOC(=O)[C@]12CCCC=C1N(Cc1ccc(Cl)cc1Cl)C(=O)[C@H](CC(=O)N1CCCCC1)C2`, the fluorescence intensity is 6000.

For `CNC[C@H]1OCc2cnnn2CCCC(=O)N([C@H](C)CO)C[C@@H]1C`, the fluorescence intensity is 4160.

For `COc1ccc(Cl)cc1-c1cc(C(=O)Nc2cc(OC)c(OC)c(OC)c2)[nH]n1`, the fluorescence intensity was 3880.

With `O=c1c2ccccc2nc(N/N=C/c2ccccc2)n1O`, the fluorescence intensity was 24900 (active).

With `CCOC(=O)c1sc(N)c(C#N)c1COC(=O)C1=COCCO1`, the fluorescence intensity was 4150.

Turning to `O=C(c1cc(-c2ccncc2)nc2ccccc12)N1CCC2(CC1)OCCO2`, the fluorescence intensity was 23100 (active).

`COc1cc(/C=C(/NC(=O)c2ccccc2)C(=O)Nc2cccc(O)c2)c([N+](=O)[O-])cc1OC`: the fluorescence intensity was 11300.

Consider `COc1ccccc1N1CCN(Cc2ccc(OC)c3ccccc23)CC1`, for which the fluorescence intensity was 21400 (active).

For the molecule `CCNC(=S)N1CCN(C(=O)c2ccco2)CC1`, the fluorescence intensity was 21900 (active).

As to `CC1CC(C)CN(CC(=O)N2c3ccccc3CCc3ccccc32)C1` (stereo not drawn), the fluorescence intensity was 17600 (active).

On to `CC(Oc1ccc(Cl)cc1)C(=O)Nc1ncccn1` (stereo not drawn), for which the fluorescence intensity is 6780.

Take `COc1ccc(C2=NOC(C(=O)NCc3ccco3)C2)cc1OC` (stereo not drawn): the fluorescence intensity was 21200 (active).

`O=C(NCCCNc1ccc([N+](=O)[O-])cc1Cl)c1ccccc1F`: the fluorescence intensity was 4790.

On to `Cc1cc(=O)oc2cc(NC(=O)C(C)Oc3ccccc3)ccc12` (stereo not drawn), for which the fluorescence intensity was 5330.

Consider `O=C(NCc1ccco1)c1cccc(-c2ccc3nncn3c2)c1`, for which the fluorescence intensity was 3920.

For the molecule `COc1ccc(CCNc2nc(C)cc(C)n2)cc1OC`, the fluorescence intensity was 3430.

As to `COc1ccc(OC)c(NC(=O)CC(Cc2ccccc2OC)C(=O)O)c1` (stereo not drawn), the fluorescence intensity is 21100 (active).

As for `CC(=O)Nc1c(-c2ccc(C)cc2)nc2ccc(Cl)cn12`, the fluorescence intensity was 2860.

As for `Clc1ccc(-c2cccc3nccn23)cc1`, the fluorescence intensity is 3770.

Take `CCCc1nnc(SCC(=O)Nc2ccc(C(=O)OCC)cc2)o1`: the fluorescence intensity was 3670.

As to `C#Cc1cc(N2CCN(C(=O)c3ccoc3)CC2)n2nc(-c3cccc(Cl)c3)cc2n1`, the fluorescence intensity was 4220.

In the case of `CC(=O)N(c1ccc2oc(=O)sc2c1)S(=O)(=O)c1ccc(C)cc1`, the fluorescence intensity was 3830.

As for `CC(=O)c1cccc(NC(=S)N2CCCC2)c1`, the fluorescence intensity was 4420.

As to `CCCn1nc(C(=O)N2CCCc3ccccc32)c2ccccc2c1=O`, the fluorescence intensity is 4370.

For the molecule `COC(=O)c1ccc(C(=O)OC)c(NC(=S)N2CCN(c3cc(Cl)ccc3C)CC2)c1`, the fluorescence intensity was 2510.

As for `CCc1ccc(OC2(C)CCN(CCOc3ccc(C)cc3)C2)cc1` (stereo not drawn), the fluorescence intensity was 3880.

In the case of `O=C1c2ccccc2C(=O)N1c1ccccc1S(=O)C(F)(F)F` (stereo not drawn), the fluorescence intensity was 2440.

As for `O=C(CCc1nc2sc3c(c2c(=O)[nH]1)CCCC3)NCC(=O)Nc1ccccc1Br`, the fluorescence intensity was 3820.

`CC1Cc2[nH][nH]c(=O)c2C(C2CCCC2)O1` (stereo not drawn): the fluorescence intensity was 6280.

Turning to `Cc1nnc(Sc2nc3c(c(=O)[nH]c(=O)n3C)n2Cc2ccccc2)s1`, the fluorescence intensity was 5620.

As to `CC(=O)Oc1ccc(Cn2c(C)c(C(=O)NCc3ccc(C#N)cc3)sc2=O)cc1`, the fluorescence intensity was 5590.

As for `CCN(CC)C(=O)CSc1nc2ccccc2o1`, the fluorescence intensity is 2780.

`Cc1cc(NC(=O)CSc2ncc(C(F)(F)F)cc2Cl)no1`: the fluorescence intensity was 3110.

Regarding `Cc1c(C)c2c(OCC(=O)N[C@@H](C(=O)O)c3ccccc3)cc3c(c2oc1=O)CCC(C)(C)O3`, the fluorescence intensity was 6410.

Consider `CC(=O)N1CCN(Cc2cc(=O)oc3cc(C)ccc23)CC1`, for which the fluorescence intensity was 5400.

On to `O=C(COC(=O)c1ccc[nH]c1=O)Nc1ccc2c(c1)OC(F)(F)O2`, for which the fluorescence intensity was 5560.

These data come from PubChem BioAssay AID624483 (NMMLSC, 2012).
